Only some compounds are listed: those with a hit (about 2.4% of all), similar ones and a draw of the others.
STAT3 blocker = IL-6 driven STAT3 reporter inhibitors, primary screen, U3A cells, luciferase, luminescence, MLSCN library; 190,000 tested, 0.89% active; IL-6 STAT3-luciferase reporter; host cell line lacks STAT1; inhibition, % at 5.5 µM;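 active means inhibition above the mean inhibition across all screened compounds plus 3 SD, cut at about 44% in these data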;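 further: 0% = DMSO only wells and 100% = 100 µM nifuroxazide control wells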
STAT1 blocker = STAT1 signaling inhibitors, primary screen, cell-based, HTS, luciferase reporter; NIH 3T3 STAT1-luciferase reporter, IFN-gamma, luminescence; inhibition, % at 5.5 µM; 200,000 tested, 0.35% active; AID 920, 2007;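 active means inhibition above a set limit, the mean inhibition across all tested compounds plus 3 SD, cut at about 34% in these data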;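 further: 0% = IFN-gamma with DMSO and 100% = IFN-gamma with 300 µM nifuroxazide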
C8 TRAIL sens = viability loss with TRAIL in NB7+C8 cells, primary screen, TRAIL sensitizer project, cell-based, ATPlite luminescence | inhibition (viability loss, TRAIL sensitization), % at 10 µM | 360,000 tested, 1% active;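 active means compounds causing at least 50% loss of cell viability in the single-dose screen, relative to plate controls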
HSP90 inh = HSP90 inhibitors, primary screen, cell lysate, luminescence | 290,000 tested, 0.91% active | Heat shock protein HSP 90 (rabbit reticulocyte lysate; luciferase refolding) | inhibition, % at 5.6 µM | Rabbit reticulocyte lysate, luciferase refolding luminescence, 3 h | AID 1789, 2009;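 active means inhibition above the screen-wide mean plus 3 SD, computed separately per campaign, cut at about 16% in these data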;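 further: 0% = DMSO wells and 100% = 60 µM geldanamycin wells; inhibitors lower the luminescence because luciferase stays unfolded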
PPC-1+TRAIL kill = compounds killing PPC-1 cancer cells with TRAIL present, primary screen, TRAIL potentiator project, ATPLite luminescence, uHTS; PPC-1 cells + TRAIL, ATPLite viability luminescence; cell killing (% activity), % at 4 µM or 5 µM; 220,000 tested, 0.41% active;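 active means cell killing above 50% in the first pass at 4 µM, then a duplicate retest at 5 µM averaging 50% or more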;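 further: plate controls were cells with TRAIL plus DMSO for no effect and medium-only wells lacking cells for full effect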
HSF1 inh = HSF1 inhibitors in luciferase reporter cells, primary screen, cell-based, NIH3T3, luminescence | NIH3T3-HGL HSE-luciferase, MG132-induced, luminescence 8 h; stronger effect = lower value | activity change, negative = inhibition, % at 7.5 µM (by protocol) | 300,000 tested, 0.77% active | AID 2098, 2009;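 active means more than half of replicate wells show activity change below -50%, luminescence cut by over half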;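 further: luciferase reports HSF-1 transcriptional activity via heat shock element; 0% = median of DMSO wells and -100% = zero luminescence signal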
HSP90 inh confirm = HSP90 inhibitors, confirmation, cell lysate, luminescence; shares compounds with HSP90 inh; rabbit reticulocyte lysate, luciferase refolding luminescence, 3 h; inhibition, % at 5.9 µM; 2,300 tested, 64% active; in the data active means inhibition above about 18%;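 further: 0% = vehicle wells and 100% = reference inhibitor wells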
luciferase ctr = firefly luciferase inhibitors, HSP90 counter-screen, confirmation, artefact control for HSP90 inhibitor project, biochemical, luminescence, triplicate. purified native firefly luciferase. shares compounds with HSP90 inh. 2,300 tested, 48% active. inhibition, % at 5.9 µM;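 active means inhibition above the mean inhibition of all tested sample wells plus 3 SD, cut at about 10% in these data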;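 further: 0% = DMSO with luciferase and 100% = wells lacking luciferase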
Target sequence (P08659 whole entry, looked up): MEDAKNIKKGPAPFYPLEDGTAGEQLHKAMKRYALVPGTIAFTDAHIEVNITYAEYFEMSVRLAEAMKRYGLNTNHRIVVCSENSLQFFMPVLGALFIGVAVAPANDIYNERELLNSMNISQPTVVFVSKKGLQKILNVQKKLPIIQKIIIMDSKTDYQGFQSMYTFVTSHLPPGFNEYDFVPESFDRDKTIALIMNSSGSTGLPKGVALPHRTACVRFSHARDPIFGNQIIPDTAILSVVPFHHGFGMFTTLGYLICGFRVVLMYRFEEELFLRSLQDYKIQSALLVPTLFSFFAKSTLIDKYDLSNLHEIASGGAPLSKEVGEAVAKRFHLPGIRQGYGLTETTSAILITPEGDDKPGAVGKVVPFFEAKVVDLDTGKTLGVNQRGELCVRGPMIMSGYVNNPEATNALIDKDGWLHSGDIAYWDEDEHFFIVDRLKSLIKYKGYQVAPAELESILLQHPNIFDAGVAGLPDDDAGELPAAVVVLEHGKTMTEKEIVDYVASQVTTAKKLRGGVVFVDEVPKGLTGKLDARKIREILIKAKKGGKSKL
Starred values were filed as active, the others as inactive; nt = not tested or not shown.

SMILES | STAT3 blocker | STAT1 blocker | C8 TRAIL sens | HSP90 inh | PPC-1+TRAIL kill | HSF1 inh | HSP90 inh confirm | luciferase ctr
CC1(C(=O)NS(=O)(=O)c2cccc(OC(F)F)c2)CCN1C(=O)C/C=C/c1ccccc1 (stereo not given) | nt | nt | -19 | nt | nt | nt | nt | nt
COCCCN1C(=O)C(CC(=O)NCCc2ccccn2)CC(C(=O)N2CCCCCC2)=C1C (stereo not given) | nt | nt | 12 | nt | nt | nt | nt | nt
Cc1ccc(S(=O)(=O)N(C)c2ccc(C(=O)NCCc3ccccc3)cc2)cc1 | nt | nt | 40 | 3 | nt | 8 | nt | nt
COc1ccc(-c2ccc(N3C(c4cc(OC)cc(OC)c4)=Cc4ccc(OC)cc4C3CC(C)=O)cc2)cc1 (stereo not given) | nt | nt | 26 | nt | nt | nt | nt | nt
O=C(CSc1nc(=O)n2cc(Cl)ccc2n1)Nc1cccc2ccccc12 | nt | nt | -3 | nt | nt | 16 | nt | nt
CC1(c2nnnn2Cc2ccccc2)CCC(=O)N1CCc1ccccc1F (stereo not given) | nt | nt | -9 | nt | nt | nt | nt | nt
COc1ccc(C(C(=O)NC2CCCC2)n2c(-c3cccs3)nc3ccccc32)cc1 (stereo not given) | nt | nt | -2 | nt | nt | nt | nt | nt
O=C(Nc1ccc(C(=O)NCCCN2CCN(c3ccc(F)cc3)CC2)cc1)C1=CSCCO1 | nt | nt | 11 | 30* | nt | 2 | -3 | -6
COC(=O)c1ccc(N=Nc2c(C)[nH]n(-c3ccccc3)c2=O)cc1 | nt | nt | -7 | 26* | nt | -6 | 30* | -4
CCCc1cc(=O)oc2cc(OCc3ccc(C(=O)O)o3)ccc12 | nt | nt | -16 | 23* | nt | 6 | 18* | -24
CCCc1cc(=O)oc2cc(OCc3ccc(C(=O)O)cc3)ccc12 | nt | nt | -6 | 22* | nt | -14 | 16 | -22
NS(=O)(=O)c1c(Sc2ccccc2C(=O)O)ccc2ccccc12 | nt | nt | 4 | 23* | nt | -19 | 20* | -17
Cc1ccc(NC(=O)c2cc(C)n(-c3ccccc3)c2C)cc1 | 88* | 39* | 93* | 75* | 77* | -82* | 85* | 83*
COc1ccc(C(=O)O/N=C(\N)c2ccccc2)cc1 | nt | nt | 85* | 25* | nt | -46 | 43* | 79*
COc1ccc(C(=O)Nc2ccccc2C(=O)Nc2cccc(C)n2)cc1 | nt | nt | 40 | 5 | nt | 15 | nt | nt
COc1ccc2c(c1)Cc1sc(NC(C)=O)nc1-2 | 5 | -49 | -1 | 32* | -9 | -3 | 2 | -10
Clc1cccc(-c2ccc(CNCCCN3CCOCC3)o2)c1 | 4 | -3 | 1 | 27* | 2 | 24 | 1 | -4
COc1ccc(-c2cc(C(=O)O)c(C)o2)cc1OC | 40 | -56 | -3 | 76* | -12 | -61* | 90* | 65*
Cc1c(NC(=O)c2ccc(-c3ccccc3)cc2)cccc1C(=O)O | nt | nt | 6 | 75* | 13 | -13 | 81* | 63*
CNC(=O)c1cc2c(s1)CCCCCC2 | 6 | 0 | -9 | 8 | 18 | 0 | nt | nt
Nc1ccccc1C(=O)Nc1cccc(C(=O)O)c1 | 30 | 13 | -4 | 33* | -26 | -6 | 42* | 21*
OCc1ccccc1-c1cnc2sc(NCc3ccc(F)cc3)nn12 | nt | nt | 11 | nt | nt | nt | nt | nt
CCCNC(=O)c1ccc2c(=O)c(O)c(-c3ccc(F)cc3)[nH]c2c1 | nt | nt | 4 | nt | 12 | 3 | nt | nt
COC(=O)c1ccccc1OCCCOc1ccc(C=O)cc1OC | -38 | -38 | 8 | 60* | 13 | -8 | 70* | -10
Cc1ccc(-c2cnc3ccccc3n2)cc1C | nt | nt | 9 | 29* | nt | 8 | 64* | 58*
SMILES | STAT3 blocker | STAT1 blocker | C8 TRAIL sens | HSP90 inh | PPC-1+TRAIL kill | HSF1 inh | HSP90 inh confirm | luciferase ctr
C=CCc1ccc(OCc2ccc(C(=O)O)o2)c(OC)c1 | nt | nt | -11 | 86* | nt | 5 | 83* | 46*
CCC(C)c1ccc(OCc2ccc(C(=O)OC)o2)cc1 (stereo not given) | nt | nt | -3 | 26* | -5 | -4 | 65* | -22
COC(=O)c1ccc(N=NNc2ccccc2)cc1 | -2 | -52 | 39 | 28* | 7 | -39 | 47* | -12
Cc1ccc(-c2cc(C(=O)N3CCOCC3)no2)cc1 | nt | nt | 69* | 62* | nt | -6 | 68* | 57*
CN(C)CCNC(=O)C1(C)Cc2c(-c3cccc(C(F)(F)F)c3)ccnc2O1 (stereo not given) | nt | nt | -18 | nt | nt | nt | nt | nt
Cc1cccc(CN2CCN([C@H]3CS(=O)(=O)N[C@@H]3COCc3ccccc3)CC2)c1 | nt | nt | 4 | nt | nt | nt | nt | nt
S=C(NCc1cccnc1)c1ccccc1 | nt | nt | -21 | 19* | nt | 2 | 0 | -2
Cc1ccc(N=Nc2cc(C)ccc2N)cc1 | nt | nt | 69* | 26* | 34 | 5 | 63* | 61*
Cc1cn([C@H]2C[C@H](O)[C@@H](CNCc3ccccc3OCCCN3CCOCC3)O2)c(=O)[nH]c1=O | nt | nt | -3 | nt | nt | nt | nt | nt
CC(C)COC(=O)N1CCCCC1c1cc(C(=O)Nc2ccc3c(c2)OCO3)no1 (stereo not given) | nt | nt | 3 | nt | nt | nt | nt | nt
COc1ccc(NC(=O)c2sc(=O)n(Cc3ccc(F)c(Cl)c3)c2C)cc1OC | nt | nt | -5 | nt | nt | nt | nt | nt
CCOc1cc(-c2c(C)c(CC)nc(N)c2C#N)ccc1O | 1 | -3 | -2 | -2 | -10 | 7 | nt | nt
COCCCn1c(C(=O)N2CCOCC2)cc2c(=O)n3cccc(C)c3nc21 | nt | nt | -7 | -4 | nt | -6 | nt | nt
CCCNC(=O)C1(C)CCCN(Cc2ccccc2F)C1 (stereo not given) | nt | nt | -13 | nt | nt | nt | nt | nt
Cc1[nH]c2ccccc2c1/C=N/NC(N)=S | nt | nt | -13 | 8 | -8 | 1 | nt | nt
Fc1ccc2[nH]c3c(N4CCc5ccccc5C4)ncnc3c2c1 | nt | nt | 17 | 3 | -4 | 3 | nt | nt
N#CC1=C(N)Oc2n[nH]c(-c3ccncc3)c2C1c1ccsc1 (stereo not given) | 6 | 15 | -5 | 17* | 19 | 4 | -1 | -7
O=C(NC1CC2CCCC(C1)N2C(=O)Nc1ccccc1Cl)C1CC1 (stereo not given) | nt | nt | 2 | -3 | nt | 7 | nt | nt
COc1ccccc1C(=O)NCC[N+](C)(C)C | nt | nt | 7 | nt | nt | nt | nt | nt

Screening data: PubChem, several laboratories
